The record followed here is PubChem BioAssay.

For this assay, the system named is Chordin-like protein 2 (CHRDL2). The experiment in a line: CHRDL2 small-molecule binders, primary screen, biochemical, small-molecule microarray, 635 nm fluorescence (AID 1126).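 Further: printed compound slides probed with Chrdl2 protein at 4 µg/mL for 1 h at 4 C; score merges 667 nm emission intensity with signal to noise over three replicate slides.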 The following applies: small-molecule microarray binding, fluorescence 635 nm; higher = more signal.
With `Oc1ccc2cc[n+](Cc3cccc(OC(F)(F)F)c3)cc2c1`, the composite z-score turned out to be 0.959.
In the case of `CC1CC/C=C\[C@H]2OC34C=CCN(CCN5CCOCC5)C(=O)[C@H]3N(CCCCCO)C(=O)[C@@H]4C2C(=O)O1` (stereo partly specified) it was -0.191; in that of `C=C(C(=O)CC[C@@H](OC(=O)c1cccnc1)c1ccc(CO)o1)C(C)C`, 0.584.
In the case of `C=CCC(OC(C)=O)[C@@H]1[C@@H](N(Cc2cc3ccccc3o2)C(=O)c2cccc3ccccc23)c2cc(OCCCO)ccc2N1C(=O)Cc1ccc(OC)cc1` (stereo partly specified) it was 0.364; in that of `C=CCN1C(=O)[C@]2(COC(c3ccc(OCCCO)cc3)=N2)Cc2ccccc21`, 0.0453; in that of `O=C(NCc1ccccc1)[C@@H]1c2ccccc2C(=O)N(C2CCCCC2)[C@H]1c1ccc(CO)cc1`, -0.475.
The same measure for `[N-]=[N+]=NCc1ccccc1C[C@@]1(C(=O)NCc2ccccc2)N=C(c2ccc(OCCCO)cc2)O[C@@H]1c1ccccc1CN=[N+]=[N-]`: -0.106; for `CCOC(=O)C=Cc1cccc(OC)c1O`: -1.32.
Molecule `CN(C)CCCC[C@@H]1NC(=O)[C@H]2C[C@@H](C(=O)NCCCCCNC(=O)CS)[C@@H](c3ccc(O)cc3)N2C1=O` yielded a composite z-score of -0.688.
The same measure for `COC(=O)[C@@]1(Cc2ccccc2)[C@H]2c3cc(C(=O)N(C)C)n(Cc4cc(F)c(F)c(F)c4)c3C[C@H]2CN1C(=O)c1ccccc1`: -0.801; for `C=C(C)[C@@H]1CC=C(C(O)C2C=CC3C(=O)N(Cc4ccccc4)C(=O)C3N2n2cnnc2)CC1` (stereo partly specified): -0.918; for `O=C(NCCN1CCOCC1)[C@@H]1c2ccccc2C(=O)N(Cc2cc(F)cc(C(F)(F)F)c2)[C@H]1c1ccc(CO)cc1`: -1.55.
The molecule `O=C1O[C@H](c2ccccc2)[C@H](c2ccccc2)N2[C@H]1[C@@H](C(=O)NC[C@H](O)c1ccccc1)[C@]1(C(=O)Nc3ccc(C#CC4(O)CCCCCC4)cc31)[C@H]2c1ccccc1OCCO` came in with a composite z-score of 0.117.
In the case of `C=C(/C(=C/C[C@@H](OC(=O)c1ccncc1)c1ccc(CO)o1)c1cc(C(=O)OC)ccc1OC)C(C)C` it was 0.737.
In the case of `COc1ccc([Si](C)(C)[C@@H]2[C@@H](CCO)O[C@]3(C(=O)N(Cc4ccccc4)c4ccc(N(C=O)c5ccccc5)cc43)[C@H]2C)cc1` it was -0.15; in that of `CCCCCCC#C[Si](O[C@H](c1ccccc1)c1cn([C@H](C)c2ccccc2)nn1)(C(C)C)C(C)C`, 0.267; in that of `[N-]=[N+]=NCc1ccccc1[C@@H]1OC(c2ccc(OCCCO)cc2)=N[C@]1(Cc1ccccc1)C(=O)O`, -0.817.
Take `CCCC[C@@H]1C[C@H]1[C@@H](NC(=O)c1ccccc1)c1ccc(-c2ccccc2)cc1`: the composite z-score was -0.995.
In the case of `Cc1ccc(S[C@]2(C(=O)NCCN3CCOCC3)CC(=O)N(C3CCCCC3)[C@@H]2c2ccc(CO)cc2)cc1` it was -0.179.
The same measure for `CC(C)NC(=O)[C@@]1(c2ccc([N+](=O)[O-])cc2)CC(=O)N(C(C)C)[C@@H]1c1ccc(CO)cc1`: -1.66.
The same measure for `C=CCN1Cc2ccccc2C[C@@]2(COC(c3ccc(OCCCO)cc3)=N2)C1=O`: 1.12.
`COCCn1c(C(=O)N2CCCC2)cc2c1C[C@H]1CN(C(=O)c3ccccc3)[C@@](Cc3ccc(OC)cc3)(C(=O)OC)[C@@H]21`: the composite z-score is -0.975.
In turn, `C=C[C@@H](C)[C@@H](OC(=O)Nc1ccc(OC)cc1)c1ccc(O)c2ccccc12` displayed a composite z-score of 0.897.
In the case of `COCCOC(=O)N1C(=O)[C@@]2(c3ccccc31)[C@H](C(=O)N1CCCCCCC1)[C@H]1C(=O)O[C@H](c3ccccc3)[C@H](c3ccccc3)N1[C@@H]2c1ccccc1OCCO` it was 1.32.
As to `COCCn1c(C(=O)N(C)C)cc2c1C[C@H]1CN(C(=O)c3ccccc3)[C@@](Cc3ccc(F)cc3)(C(=O)OC)[C@@H]21`, the composite z-score came to 0.194.
In the case of `CC(C)N1C(=O)c2ccccc2[C@](C)(C(=O)NCCCN(C)C)[C@@H]1c1ccc(CO)cc1` it was -0.85.
The same measure for `O=C1C2C=CC(C(O)c3ccc(-c4ccccc4)s3)N(Nc3ccccc3F)C2C(=O)N1c1ccccc1` (stereo unspecified): -0.0798; for `CN1C(=O)C2C(C1=O)C1C=C(c3ccc(CO)cc3)C2C(C2CC2)N1Cc1sc2ccccc2c1Cl` (stereo unspecified): -0.124; for `CO[C@H]1O[C@H](CO)[C@@H](OC(=O)Nc2ccc3c(c2)OCO3)[C@H](OC(=O)Nc2ccc3c(c2)OCO3)[C@H]1OC(=O)Nc1ccc2c(c1)OCO2`: 0.138.
The same measure for `C=CC[C@]1(C(=O)NCCN2CCOCC2)N=C(c2ccc(OCCCO)cc2)O[C@H]1c1ccccc1N=[N+]=[N-]`: 0.663.
`C=CCNC(=O)[C@@H]1[C@H]2C(=O)O[C@H](c3ccccc3)[C@H](c3ccccc3)N2[C@H](c2ccccc2OCCO)[C@@]12C(=O)N(C(=O)OCCOC)c1ccc(C#CCC(C(=O)OC)C(=O)OC)cc12` registered a composite z-score of 1.49.
